In the library only some 5.8% were active in any assay of this set; here they are far more common.
TRPV1 agonist: activates the human vanilloid receptor TRPV1 | TRPV1-expressing cells, Fluo-8 calcium influx, agonist mode | activation, % at 8.33 µM | 320,000 tested, 0.19% active | AID 540275; in the data active = activation above about 80%; inconclusive = between about 30% and that limit; note: 0% is about no effect
Target sequence (Q8NER1 whole entry, looked up): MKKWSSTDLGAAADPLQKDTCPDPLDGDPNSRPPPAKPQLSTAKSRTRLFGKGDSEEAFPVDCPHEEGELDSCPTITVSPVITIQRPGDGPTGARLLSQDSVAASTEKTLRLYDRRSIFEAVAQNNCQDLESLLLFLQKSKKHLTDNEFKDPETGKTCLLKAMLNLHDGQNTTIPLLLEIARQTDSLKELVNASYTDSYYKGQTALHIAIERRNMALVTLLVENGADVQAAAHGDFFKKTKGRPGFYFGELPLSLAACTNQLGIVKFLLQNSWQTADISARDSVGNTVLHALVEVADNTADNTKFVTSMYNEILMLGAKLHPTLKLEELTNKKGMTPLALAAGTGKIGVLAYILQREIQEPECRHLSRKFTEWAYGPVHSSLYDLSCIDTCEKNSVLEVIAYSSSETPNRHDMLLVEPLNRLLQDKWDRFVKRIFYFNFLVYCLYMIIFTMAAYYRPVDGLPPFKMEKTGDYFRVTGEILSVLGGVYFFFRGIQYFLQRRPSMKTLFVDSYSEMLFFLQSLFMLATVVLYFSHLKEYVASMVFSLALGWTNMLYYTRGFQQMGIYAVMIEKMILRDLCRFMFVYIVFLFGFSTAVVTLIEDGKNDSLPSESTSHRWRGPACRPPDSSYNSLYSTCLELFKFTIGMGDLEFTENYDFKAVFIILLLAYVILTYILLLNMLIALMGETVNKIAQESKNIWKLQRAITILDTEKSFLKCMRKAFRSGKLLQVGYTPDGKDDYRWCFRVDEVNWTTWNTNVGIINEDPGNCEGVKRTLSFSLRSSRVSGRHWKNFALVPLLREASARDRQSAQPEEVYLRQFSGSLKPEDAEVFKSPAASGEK
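Fluo-8 calcium influx in TRPV1-expressing cells, kinetic read (ex 480/em 520 nm). Compound added and read 3 min for agonist activity, followed by capsaicin at EC20 final and 2 min further read for enhancement.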
TRPV1 PAM: potentiators of human vanilloid receptor 1 (TRPV1) | Q8NER1 | TRPV1-expressing cells, Fluo-8 calcium influx, capsaicin EC20 potentiation | potentiation, % at 8.33 µM | 320,000 tested, 0.02% active | AID 540277; in the data active = potentiation above about 80%; inconclusive = between about 30% and that limit; note: 0% is about no effect
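TRPV1-expressing cells were cultured overnight at 35.5C and loaded with Fluo-8 calcium dye for 40 to 90 min at room temperature. After a 10 s baseline, compound was added and calcium influx was read kinetically for 3 min (ex 480/em 520 nm).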
RORgamma inh: blocks mouse ROR gamma transcriptional activity. P51450. Drosophila S2 Gal4-RORgamma UAS-luciferase reporter, 20 h. Potency, µM (titrated, usually from 53.6 µM), for inactives: at the highest dose activity change, negative = inhibition, usual class: inhibitors. 310,000 tested, 5.4% active; note: potency is the fitted concentration of half-maximal effect; % is set by controls: 0 for no effect and ±100 for the full control effect; nearly all actives have a fitted effect of over 60% in size
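Compounds are pin-transferred onto Drosophila Schneider cells expressing a copper-inducible Gal4–ROR gamma transactivation domain fusion. After 1 hr, copper sulfate is added to 700 uM final; luciferase is read 20 hr later.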
uPA surface inh: inhibitors of cell surface uPA generation. cell surface uPA generation assay, qHTS. Potency, µM (titrated, usually from 38.3 µM), inactives show at the top dose activity change, negative = inhibition, usual class: inhibitors. 330,000 tested, 0.31% active. AID 540303; active = well fitted inhibition curve with a large enough effect; inconclusive = small, poorly fitted or top-dose-only effect; inactive = no such curve, though single readings can be large or run the other way; tested in mouse RAW 264.7 cells; note: potency is the fitted concentration of half-maximal effect; % is set by controls: 0 for no effect and ±100 for the full control effect; nearly all actives have a fitted effect of over 55% in size
Gal4-VP16 FLuc: counter-screen for ROR gamma inhibitors: Gal4-VP16 reporter; 310,000 tested, 3.5% active; Potency, µM (doses to about 53.6 µM), inactives show at the highest dose activity, negative = inhibition, usual class: inhibitors; Drosophila S2 Gal4-VP16 UAS-luciferase, luminescence, 20 h;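 note: Gal4-VP16 expression switched on by copper sulfate through the metallothionein promoter; potency is the fitted concentration of half-maximal effect; % is set by controls: 0 for no effect and ±100 for the full control effect; nearly all actives have a fitted effect of over 50% in size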
Active calls of the source: *; ? = inconclusive; · = not tested or not shown; [ ] = another dose, or the depositor's remark. Unless noted, calls come from the whole dose curve; as a rule, active = well fitted curve in the direction sought with a large enough effect; inconclusive = small, poorly fitted or top-dose-only effect, or another doubt; inactive = no such curve, though single readings can be large; an effect the other way counts as inactive or inconclusive.

SMILES	TRPV1 agonist	TRPV1 PAM	RORgamma inh	uPA surface inh	Gal4-VP16 FLuc
COc1ccc(C2c3ccc4ccccc4c3Oc3ncn(CCN(C)C)c(=N)c32)cc1 (stereo not drawn)	3	-4	32µM*	-2%	?
COC(=O)N/N=C1\CCCc2c(C)cc(C)cc21	0	27	5%	-4%	-3%
CC(C)N(Cc1ccccc1)C(=S)NC1CCCCC1	10	-3	13µM*	-4%	?
CN(C)CCNC(=O)/C(=C/c1ccc(-c2cccc([N+](=O)[O-])c2)o1)NC(=O)c1ccccc1	-3	?	33%	2%	1%
COc1ccc(C(=O)Nc2nc3ccccc3[nH]2)cc1OC	-1	-1	11µM*	·	10µM*
CCCOc1ccc(CCC(=O)O)cc1	0	6	16%	23%	5%
FC(F)(F)c1ccc(/C=N/NC(=S)NC2CCCCC2)cc1	15	5	0.63µM*	5%	4.5µM*
CC1(C)C/C(=N\NC(=S)Nc2ccccc2F)c2cc(O)ccc2O1	2	?	3.2µM*	-2%	?
Fc1ccc(/C=N/Nc2nc3ccccc3[nH]2)cc1F	?	-17	7.9µM*	-20%	?
CC(CN(C)C)CN1c2ccccc2Sc2ccc(C(F)(F)F)cc21 (stereo not drawn)	·	·	11%	·	-7%
Cn1c(N)c(C(=O)CSc2nc3ccccc3c(=O)n2Cc2ccccc2)c(=O)n(C)c1=O	·	·	-36%	-6%	-1%
COc1ccc(N=C2S/C(=C\c3ccc(OCC(=O)O)cc3)C(=O)N2CCc2c[nH]c3ccccc23)cc1	2	20	2%	2%	6%[10 µM]
Cc1ccc(C(=O)Nc2ccc3c(c2)OCCO3)c(C)c1	21	-26	3.2µM*	-17%	4.5µM*
O=C(Cc1ccccc1)NNC(=S)Nc1ccccc1	2	4	?	5%	-17%
CN(Cc1nc(-c2cccs2)no1)CC(O)c1ccccc1 (stereo not drawn)	14	-5	40%	0%	-16%
COc1cc(/C=C(\C#N)C(=O)NC2CCCCC2C)ccc1OS(=O)(=O)c1ccc(C)cc1 (stereo not drawn)	1	9	?	0%	11µM*
S=C(Nc1ccc2[nH]ccc2c1)NC1CCCCC1	?	-8	11µM*	-37%	-16%
COc1ccc2nc(NC(=O)c3cccc(N4C(=O)CCC4=O)c3)sc2c1	-4	14	·	4.5µM*	·
N=c1n(CCN2CCOCC2)c2ccccc2n1CC(=O)c1ccc(Cl)c(Cl)c1	-5	14	?	0%	4µM*
c1ccc(-c2nc(-c3cccs3)c(NC3CCCCC3)o2)cc1	·	·	-1%	·	-22%
O=C(CCNC(=O)c1ccc(Cl)cc1)Nc1nc2ccccc2[nH]1	·	·	·	7%	·
COc1ccccc1/C=C1\SC(N2CCC(C)CC2)=NC1=O	?	-17	-7%	-1%	-5%
COc1ccc(S(=O)(=O)NNC(=O)c2cc3cc4ccccc4nc3s2)cc1	9	23	?	4%	22µM*
CCc1ccc(/C=N\NC(=O)c2ccc(Br)o2)s1	?	-31	1.6µM*	?	5µM*
COc1ccc(C2=N[C@@H](C(C)C)CO2)cc1	·	·	-20%[96.6 µM]	·	16%[96.6 µM]
SMILES	TRPV1 agonist	TRPV1 PAM	RORgamma inh	uPA surface inh	Gal4-VP16 FLuc
CCC(C(=O)NC(C)(C)C)N(Cc1cccs1)C(=O)CNS(=O)(=O)c1ccccc1 (stereo not drawn)	8	-4	1%	4%	-1%
Cc1ccc(NC(=O)c2cc(C)n(-c3cccc(C)c3)c2C)cc1	?	-3	-39%	-6%	-26%
Cc1cc(NCc2ccccc2)n2ncc(-c3ccccc3)c2n1	0	-10	-27%	-5%	-4%
CCC1(c2ccccc2)NC(=O)NC1=O (stereo not drawn)	·	·	18%	·	-14%
CC(C)c1ccc(NC(=S)N2CCN(Cc3ccccc3)CC2)cc1	?	-11	7.9µM*	3%	?
Cc1nn(-c2ccccc2)c(Cl)c1C(=O)Nc1nnc(C2CCCCC2)s1	-3	-16	13µM*	-1%	?
Cc1cccnc1NC(=S)Nc1ncccc1C	3	2	?	-9%	2%
CC(=O)NC(NC(=S)Nc1ccc(N=Nc2ccccc2)cc1)C(Cl)(Cl)Cl (stereo not drawn)	-2	1	7.1µM*	-1%	5µM*
Cc1ccc(CN2CCC(N3CC(C)OC(C)C3)CC2)cc1 (stereo not drawn)	-1	-11	0%	-4%	7%
O=C(Nc1cc(S(=O)(=O)N2CCCCC2)ccc1Cl)c1ccccc1NS(=O)(=O)c1ccc(F)cc1	0	18	?	-10%	5.6µM*
COc1ccc(C2/C=C\[C@H](O[Si](C)(C)C(C)(C)C)[C@H](C(C)C)CC(=O)N2Cc2ccccc2)cc1 (stereo partly drawn)	·	·	1%	·	5%
Cc1ccc(O)c(/C=N/NC(=O)C2=NNC(c3ccccc3)(c3ccccc3)C2)c1	?	-8	1.4µM*	·	2.8µM*
COc1ccc(C(=O)NNC(=O)CSc2nnc(-c3ccc(O)cc3)n2C)cc1	0	-7	16%	7%	7%
Cc1cc(=O)oc2cc(NC(=O)C(CCCCN)NC(=O)C(CC3CCCCC3)NC(=O)OCC3c4ccccc4-c4ccccc43)ccc12 (stereo not drawn)	·	·	6%	·	16%
Cc1ccc2nc(-c3ccc(N)cc3)sc2c1	1	8	4.5µM*	-15%	10µM*
C#CCOCCOCCOCCNc1nc(N2CCN(C(=O)CCCCCCCCCCNC(=O)[C@H](CO)n3cc(CCCSC)nn3)CC2)nc(N2CCN(C(=O)CCCCCCCCCCNC(=O)[C@@H]([C@H](C)O)n3cc(C)nn3)CC2)n1	-2	-36	·	·	·
NC(=O)CCCc1nc(-c2ccccc2)no1	3	-6	-1%	0%	-14%
O=C(NCc1ccco1)C1CCCN(S(=O)(=O)c2ccc(Br)cc2)C1 (stereo not drawn)	0	8	6%	0%	-6%
O=C(Oc1ccccc1)N1CCC2(CC1)CN(c1ncccn1)C2	·	·	4%	·	?
COC(=O)c1cc(NC(=O)Cc2ccccc2[N+](=O)[O-])cc(C(=O)OC)c1	83*	-8	-16%	8%	-1%
COc1ccccc1OCC(=O)OC/C(O)=C(\C#N)c1nc2ccccc2[nH]1	-3	4	11%	?	-5%
C=CCN1/C(=C(\C#N)C2=NS(=O)(=O)c3ccccc32)N(C)c2ccccc21	2	-5	11µM*	·	?
COc1cccc(C2NC(C(=O)O)CCC2C)c1 (stereo not drawn)	·	·	-4%[10 µM]	·	-10%[10 µM]
O=C(CC1S/C(=N/N=C/c2cccs2)NC1=O)Nc1ccc(Cl)c(Cl)c1 (stereo not drawn)	2	0	-19%	-1%	?
Cc1ccsc1C(=O)Nc1nc2ccccc2[nH]1	4	12	2µM*	?	7.1µM*
Cc1cc(/C=N/NC(=O)C(=O)NCc2ccccn2)c(C)n1-c1ccccc1	0	6	6%	-8%	8%
Cc1cccc2cncc(OCc3nnc(SC(F)F)n3C)c12	1	1	-1%	-1%	1%
O=C(NC(=S)Nc1nc(-c2ccccc2)cs1)c1ccco1	21	-10	3.5µM*	-9%	?
CC(C)n1c(N2CCN(C(=O)Nc3ccc(Cl)cc3)CC2)nc2ccccc21	82*	-15	-9%	2%	1%
